Experimental data from paper PMC5540273 (PLoS ONE, 2017).
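Further: kd values determined as follow-up on hits from a single-replicate KINOMEscan panel screen.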

Each molecule was assayed on EGFR.
Work on `Cl.NC(=O)c1cccc(Nc2nccc(Nc3ccc(Oc4cccc(Cl)c4)c(Cl)c3)n2)c1` [GW659008] yielded a Kd of 0.12 µM. With `Cl.O=C(Nc1cccc(-c2nn3ncccc3c2-c2ccnc(Nc3cccnc3)n2)c1)c1c(F)cccc1F` [GSK312879] the Kd was 0.038 µM. `Cn1cncc1-c1ccc2ncnc(Nc3ccc(OCc4ccccc4)cc3)c2c1` [GW320571] was tested, and the Kd was 0.049 µM.

Each molecule was assayed on T1, ERK4.
T1 construct: gene MAPK4
`O=C(Nc1n[nH]c2nc(-c3nccs3)c(Br)cc12)C1CCCC1` [SB-742609] was tested, and the Kd was > 10 µM. With `CS(=O)(=O)c1ccc(-c2nc3n(c2-c2ccncc2)CCC3)cc1` [SKF-105942] the Kd was > 10 µM. With `Cc1cccc(-c2nc(C)cc(Nc3ccncc3)n2)n1` [GSK257997] the Kd was > 10 µM.

These molecules were tested on FLT3.
Work on `O=C(Nc1n[nH]c2nc(-c3nccs3)c(Br)cc12)C1CC1` [SB-742251] yielded a Kd of 0.19 µM. With `Cn1ccc2ncnc(Oc3ccc(NC(=O)Nc4ccccc4)cc3)c21` the Kd was 0.033 µM. `Cc1ccc(NC(=O)Nc2cc(C(C)(C)C)nn2-c2ccccc2)cc1` [GSK1014915] gave a Kd of 0.026 µM.

The molecules below were run on GAK.
`Cc1ccc(-c2cc(-c3c[nH]nc3-c3ccccn3)ccn2)cc1` [GW684088] gave a Kd of 0.11 µM. In the case of `CSc1nn2c(=O)cc(N3CCOCC3)nc2n1Cc1cccc(C(F)(F)F)c1C` [GSK2363608], the Kd is reported as > 10 µM. With `Fc1cc(Cl)ccc1Nc1ccnc2cc(I)ccc12` [GW551191] the Kd was 0.34 µM.

These molecules were tested on GSK3A.
`O=C(Nc1n[nH]c2nc(-c3nccs3)c(Br)cc12)C1CCCC1` [SB-742609] showed a Kd of 0.061 µM. `Cc1nnc(-c2ccc3occ(-c4ccc(S(C)=O)cc4)c3c2)[nH]1` (stereo not drawn) was tested, and the Kd was 0.19 µM. `O=C(Nc1n[nH]c2nc(-c3nccs3)c(Br)cc12)C1CC1` [SB-742251] was tested, and the Kd was 0.29 µM.
